According to the supplement of paper PMC8728848:
Shown is part of a subset that was picked to be rich in the strongest signals.

Assays:
Assay in all cases: glycan array binding signal (z-score within array); higher = stronger binding
Conditions in all cases: glycan notation: IUPAC condensed, linker removed
[1] = biological target: Fuc(a1-2)Gal(b1-3)GlcNAc
Procedure, shortened: (§1)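 Arrays were curated from the Consortium for Functional Glycomics database, 3228 in total, and kept only where the protein sequence was available. Binding is expressed as a within-array Z-score. This score was averaged across arrays of the same protein sequence at different concentrations or buffers and across linkers, and negative values can be read as non-binding.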

[2] = biological target: Fuc(a1-2)Gal(b1-3)GlcNAc(b1-3)Gal(b1-4)Glc
Procedure, shortened: as §1

[3] = biological target: Fuc(a1-2)Gal(b1-3)GlcNAc(b1-3)[Gal(b1-4)GlcNAc(b1-6)]Gal(b1-4)Glc
Procedure, shortened: as §1

[4] = biological target: Fuc(a1-2)Gal(b1-3)[Fuc(a1-4)]GlcNAc(b1-2)Man(a1-3)[Fuc(a1-2)Gal(b1-3)[Fuc(a1-4)]GlcNAc(b1-2)Man(a1-6)]Man(b1-4)GlcNAc(b1-4)[Fuc(a1-6)]GlcNAc(b1-4)[Fuc(a1-6)]GlcNAc
Procedure, shortened: as §1

[5] = biological target: Fuc(a1-2)Gal(b1-3)[Fuc(a1-4)]GlcNAc(b1-3)[Fuc(a1-3)[Gal(b1-4)]GlcNAc(b1-6)]Gal(b1-4)Glc
Procedure, shortened: as §1

[6] = biological target: Fuc(a1-2)Gal(b1-4)Glc6S
Procedure, shortened: as §1

[7] = biological target: Fuc(a1-2)[Gal(a1-3)]Gal(b1-4)GlcNAc
Procedure, shortened: as §1

[8] = biological target: Fuc(a1-2)[Gal(a1-3)]Gal(b1-4)[Fuc(a1-3)]GlcNAc
Procedure, shortened: as §1

[9] = biological target: Fuc(a1-2)[GalNAc(a1-3)]Gal(b1-3)GlcNAc(b1-6)GalNAc
Procedure, shortened: as §1

[10] = biological target: Fuc(a1-2)[GalNAc(a1-3)]Gal(b1-4)GlcNAc(b1-2)Man(a1-3)[Fuc(a1-2)[GalNAc(a1-3)]Gal(b1-4)GlcNAc(b1-2)Man(a1-6)]Man(b1-4)GlcNAc(b1-4)[Fuc(a1-6)]GlcNAc
Procedure, shortened: as §1

[11] = biological target: Fuc(a1-2)[GalNAc(a1-3)]Gal(b1-4)GlcNAc(b1-3)Gal(b1-4)GlcNAc
Procedure, shortened: as §1

[12] = biological target: Fuc(a1-3)[Gal3S(b1-4)]GlcNAc6S
Procedure, shortened: as §1

[13] = biological target: Gal(a1-3)Gal(b1-3)[Fuc(a1-4)]GlcNAc(b1-2)Man(a1-3)[Gal(a1-3)Gal(b1-3)[Fuc(a1-4)]GlcNAc(b1-2)Man(a1-6)]Man(b1-4)GlcNAc(b1-4)GlcNAc
Procedure, shortened: as §1

[14] = biological target: Gal(b1-3)GlcNAc(b1-2)Man
Procedure, shortened: as §1

[15] = biological target: Gal(b1-3)GlcNAc(b1-2)Man(a1-3)[GlcNAc(b1-4)][Gal(b1-3)GlcNAc(b1-2)Man(a1-6)]Man(b1-4)GlcNAc(b1-4)GlcNAc
Procedure, shortened: as §1

[16] = biological target: Gal(b1-3)GlcNAc(b1-3)Gal(b1-4)GlcNAc(b1-2)Man(a1-3)[Gal(b1-3)GlcNAc(b1-3)Gal(b1-4)GlcNAc(b1-2)Man(a1-6)]Man(b1-4)GlcNAc(b1-4)GlcNAc
Procedure, shortened: as §1

[17] = biological target: Gal(b1-3)GlcNAc(b1-3)Gal(b1-4)GlcNAc(b1-2)[Gal(b1-3)GlcNAc(b1-3)Gal(b1-4)GlcNAc(b1-6)]Man(a1-6)[Gal(b1-3)GlcNAc(b1-3)Gal(b1-4)GlcNAc(b1-2)Man(a1-3)]Man(b1-4)GlcNAc(b1-4)[Fuc(a1-6)]GlcNAc
Procedure, shortened: as §1

[18] = biological target: Gal(b1-3)GlcNAc(b1-3)Gal(b1-4)GlcNAc(b1-3)Gal(b1-4)GlcNAc(b1-2)[Gal(b1-3)GlcNAc(b1-3)Gal(b1-4)GlcNAc(b1-3)Gal(b1-4)GlcNAc(b1-6)]Man(a1-6)[Gal(b1-3)GlcNAc(b1-3)Gal(b1-4)GlcNAc(b1-3)Gal(b1-4)GlcNAc(b1-2)Man(a1-3)]Man(b1-4)GlcNAc(b1-4)[Fuc(a1-6)]GlcNAc
Procedure, shortened: as §1

[19] = biological target: Gal(b1-3)GlcNAc(b1-3)Gal(b1-4)[Fuc(a1-3)]GlcNAc(b1-6)[Gal(b1-3)GlcNAc(b1-3)]Gal(b1-4)Glc
Procedure, shortened: as §1

[20] = biological target: Gal(b1-4)GlcNAc(b1-2)Man(a1-3)[GlcNAc(b1-4)][Gal(b1-4)GlcNAc(b1-2)Man(a1-6)]Man(b1-4)GlcNAc(b1-4)GlcNAc
Procedure, shortened: as §1

[21] = biological target: Gal(b1-4)GlcNAc(b1-3)Gal(b1-4)GlcNAc(b1-3)Gal(b1-4)GlcNAc(b1-2)Man(a1-3)[Gal(b1-4)GlcNAc(b1-3)Gal(b1-4)GlcNAc(b1-3)Gal(b1-4)GlcNAc(b1-2)Man(a1-6)]Man(b1-4)GlcNAc(b1-4)[Fuc(a1-6)]GlcNAc
Procedure, shortened: as §1

[22] = biological target: Gal(b1-4)GlcNAc(b1-3)Gal(b1-4)GlcNAc(b1-3)Gal(b1-4)GlcNAc(b1-2)[Gal(b1-4)GlcNAc(b1-3)Gal(b1-4)GlcNAc(b1-3)Gal(b1-4)GlcNAc(b1-6)]Man(a1-6)[Gal(b1-4)GlcNAc(b1-3)Gal(b1-4)GlcNAc(b1-3)Gal(b1-4)GlcNAc(b1-2)Man(a1-3)]Man(b1-4)GlcNAc(b1-4)[Fuc(a1-6)]GlcNAc
Procedure, shortened: as §1

[23] = biological target: Gal(b1-4)GlcNAc(b1-3)Gal(b1-4)GlcNAc(b1-3)Gal(b1-4)GlcNAc(b1-3)Gal(b1-4)GlcNAc(b1-3)Gal(b1-4)GlcNAc(b1-2)Man(a1-3)[Gal(b1-4)GlcNAc(b1-3)Gal(b1-4)GlcNAc(b1-3)Gal(b1-4)GlcNAc(b1-3)Gal(b1-4)GlcNAc(b1-3)Gal(b1-4)GlcNAc(b1-2)Man(a1-6)]Man(b1-4)GlcNAc(b1-4)[Fuc(a1-6)]GlcNAc
Procedure, shortened: as §1

[24] = biological target: Gal(b1-4)GlcNAc(b1-3)Gal(b1-4)GlcNAc(b1-3)GalNAc
Procedure, shortened: as §1

[25] = biological target: Gal(b1-6)Gal
Procedure, shortened: as §1

[26] = biological target: Gal3S(b1-3)[Fuc(a1-4)]GlcNAc
Procedure, shortened: as §1

[27] = biological target: Gal6S(b1-3)GlcNAc
Procedure, shortened: as §1

[28] = biological target: Gal6S(b1-4)Glc6S
Procedure, shortened: as §1

[29] = biological target: GalNAc3S(b1-4)GlcNAc3S
Procedure, shortened: as §1

[30] = biological target: GlcNAc(a1-3)Gal(b1-4)GlcNAc
Procedure, shortened: as §1

[31] = biological target: GlcNAc(a1-4)Gal(b1-4)GalNAc
Procedure, shortened: as §1

[32] = biological target: GlcNAc(a1-4)Gal(b1-4)GlcNAc(b1-3)Gal(b1-4)GlcNAc
Procedure, shortened: as §1

[33] = biological target: GlcNAc(b1-3)Gal(b1-4)GlcNAc(b1-3)[GlcNAc(b1-3)Gal(b1-4)GlcNAc(b1-3)]GalNAc
Procedure, shortened: as §1

[34] = biological target: GlcNAc(b1-4)GlcNAc(b1-4)GlcNAc(b1-4)GlcNAc(b1-4)GlcNAc
Procedure, shortened: as §1

[35] = biological target: Kdn(a2-6)Gal(b1-4)GlcNAc
Procedure, shortened: as §1

[36] = biological target: Man(a1-2)Man(a1-3)[Man(a1-2)Man(a1-6)]Man(a1-6)[Man(a1-2)Man(a1-2)Man(a1-3)]Man
Procedure, shortened: as §1

[37] = biological target: Neu5Ac(a2-3)Gal(b1-3)[GlcNAc(b1-6)]GalNAc
Procedure, shortened: as §1

[38] = biological target: Neu5Ac(a2-3)Gal(b1-3)[Neu5Ac(a2-6)]GlcNAc(b1-3)[Fuc(a1-3)[Gal(b1-4)]GlcNAc(b1-6)]Gal(b1-4)Glc
Procedure, shortened: as §1

[39] = biological target: Neu5Ac(a2-3)Gal(b1-4)GlcNAc
Procedure, shortened: as §1

[40] = biological target: Neu5Ac(a2-3)Gal(b1-4)GlcNAc(b1-6)[Neu5Ac(a2-3)Gal(b1-3)]GalNAc
Procedure, shortened: as §1

[41] = biological target: Neu5Ac(a2-3)Gal(b1-4)[Fuc(a1-3)]GlcNAc(b1-6)[Gal(b1-3)]GalNAc
Procedure, shortened: as §1

[42] = biological target: Neu5Ac(a2-6)Gal(b1-4)GlcNAc
Procedure, shortened: as §1

[43] = biological target: Neu5Ac(a2-6)Gal(b1-4)GlcNAc(b1-2)Man(a1-3)[Man(a1-6)]Man(b1-4)GlcNAc(b1-4)GlcNAc
Procedure, shortened: as §1

[44] = biological target: Neu5Ac(a2-6)Gal(b1-4)GlcNAc(b1-3)Gal(b1-4)[Fuc(a1-3)]GlcNAc(b1-3)Gal(b1-4)[Fuc(a1-3)]GlcNAc
Procedure, shortened: as §1

[45] = biological target: Neu5Ac(a2-6)Gal(b1-4)GlcNAc6S
Procedure, shortened: as §1

[46] = biological target: Neu5Ac(a2-6)GlcNAc(b1-4)GlcNAc(b1-4)GlcNAc
Procedure, shortened: as §1

[47] = biological target: Neu5Ac(a2-8)Neu5Ac(a2-8)Neu5Ac
Procedure, shortened: as §1

B1: CpGal16 (Clavelina picta) (protein)
chain: MAKMITNYVGKRIECIMVATDMMSTVFSLASATGDLPFYINFRQRENSIVMNTRVHGKWQYEKSQSSGGMNFYEPFRLVVEVRPSVFKVTVSTMGEEDGITFNLQYSQITIKPDEIVAMHLGYCNLRSELLVTDL
glycan array binding signal (z-score) [1]: 2.93
glycan array binding signal (z-score) [2]: 3.11
glycan array binding signal (z-score) [3]: 2.79
glycan array binding signal (z-score) [4]: -0.402
glycan array binding signal (z-score) [5]: -0.394
glycan array binding signal (z-score) [6]: 3.43
glycan array binding signal (z-score) [7]: -0.113
glycan array binding signal (z-score) [8]: -0.434
glycan array binding signal (z-score) [9]: 3.13
glycan array binding signal (z-score) [10]: 0.044
glycan array binding signal (z-score) [11]: 2.86
glycan array binding signal (z-score) [12]: -0.265
glycan array binding signal (z-score) [13]: -0.202
glycan array binding signal (z-score) [14]: 0.015
glycan array binding signal (z-score) [15]: 2.87
glycan array binding signal (z-score) [16]: 3.83
glycan array binding signal (z-score) [17]: 3.99
glycan array binding signal (z-score) [18]: 4.48
glycan array binding signal (z-score) [19]: 3.33
glycan array binding signal (z-score) [20]: -0.358
glycan array binding signal (z-score) [21]: 0.953
glycan array binding signal (z-score) [22]: 1.44
glycan array binding signal (z-score) [23]: 1.28
glycan array binding signal (z-score) [24]: -0.168
glycan array binding signal (z-score) [25]: -0.407
glycan array binding signal (z-score) [26]: -0.266
glycan array binding signal (z-score) [27]: -0.282
glycan array binding signal (z-score) [28]: -0.12
glycan array binding signal (z-score) [29]: 0.397
glycan array binding signal (z-score) [30]: -0.249
glycan array binding signal (z-score) [31]: -0.312
glycan array binding signal (z-score) [32]: -0.32
glycan array binding signal (z-score) [33]: -0.168
glycan array binding signal (z-score) [34]: -0.348
glycan array binding signal (z-score) [35]: -0.352
glycan array binding signal (z-score) [36]: -0.232
glycan array binding signal (z-score) [37]: -0.388
glycan array binding signal (z-score) [38]: -0.357
glycan array binding signal (z-score) [39]: -0.378
glycan array binding signal (z-score) [40]: -0.324
glycan array binding signal (z-score) [41]: 0.134
glycan array binding signal (z-score) [42]: -0.456
glycan array binding signal (z-score) [43]: -0.395
glycan array binding signal (z-score) [44]: -0.419
glycan array binding signal (z-score) [45]: -0.303
glycan array binding signal (z-score) [46]: -0.261
glycan array binding signal (z-score) [47]: -0.39
